Compound activity deposited in PubChem BioAssay by several laboratories.
Pemphigus Ab inh = human desmoglein-3 autoantibody binding inhibition | P32926 | DSG3-coupled beads, scFv-anti-DSG3-GFP binding, flow cytometry; active compounds read low | binding (percent of control), % at 10 µM | actives 0.48% (n = 310,000);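 active means binding more than 3 SD below its plate's average and above zero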;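 further: hits lower antibody fragment binding to DSG3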
Target sequence (P32926 whole entry, looked up, the tested form may be a part): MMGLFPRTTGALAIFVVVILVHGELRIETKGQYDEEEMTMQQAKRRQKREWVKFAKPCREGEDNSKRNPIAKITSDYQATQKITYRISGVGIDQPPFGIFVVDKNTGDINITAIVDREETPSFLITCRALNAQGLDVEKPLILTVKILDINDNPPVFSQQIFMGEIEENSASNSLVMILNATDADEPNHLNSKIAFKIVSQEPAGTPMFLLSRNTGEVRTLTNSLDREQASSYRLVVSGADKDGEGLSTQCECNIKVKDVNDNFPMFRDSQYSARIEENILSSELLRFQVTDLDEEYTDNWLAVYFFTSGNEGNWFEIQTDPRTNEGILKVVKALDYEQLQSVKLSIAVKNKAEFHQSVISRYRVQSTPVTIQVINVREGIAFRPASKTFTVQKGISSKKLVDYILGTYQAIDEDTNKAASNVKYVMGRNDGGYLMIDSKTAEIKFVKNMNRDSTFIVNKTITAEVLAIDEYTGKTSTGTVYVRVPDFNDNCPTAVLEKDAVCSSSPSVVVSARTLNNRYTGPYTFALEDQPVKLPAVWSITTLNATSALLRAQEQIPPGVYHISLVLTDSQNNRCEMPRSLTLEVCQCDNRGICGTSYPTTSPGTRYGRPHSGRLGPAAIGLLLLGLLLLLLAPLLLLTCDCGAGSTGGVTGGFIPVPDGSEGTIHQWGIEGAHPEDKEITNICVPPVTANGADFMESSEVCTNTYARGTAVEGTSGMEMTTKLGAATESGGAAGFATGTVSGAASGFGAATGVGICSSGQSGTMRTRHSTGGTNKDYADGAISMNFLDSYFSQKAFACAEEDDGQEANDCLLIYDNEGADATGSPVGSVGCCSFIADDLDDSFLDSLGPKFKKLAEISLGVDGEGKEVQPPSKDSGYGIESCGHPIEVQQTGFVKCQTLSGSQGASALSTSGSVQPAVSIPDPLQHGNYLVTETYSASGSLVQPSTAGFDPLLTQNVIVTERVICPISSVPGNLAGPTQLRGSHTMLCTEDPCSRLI
rCAG binder = binds r(CAG) RNA repeats; r(CAG) RNA repeat, TO-PRO-1 dye displacement fluorescence; AID 651821; actives 1.3% (n = 370,000); inhibition, % at 3 µM;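 active means inhibition above the plate cutoff, the mean of all test compounds on that plate plus 3 SD, cut at about 35% in these data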;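 further: higher means more dye released from RNA so lower well fluorescence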
DAGLB inhibitor = diacylglycerol lipase beta (human) inhibition; Q8NCG7; HEK293T DAGLB membrane lysate, EnzChek fluorogenic substrate; inhibition, % at 5.17 µM; actives 0.059% (n = 340,000); AID 504411; in the data active means inhibition above about 34%
NadD inh = NadD (S. aureus) enzyme inhibition | purified NadD enzyme, colorimetric absorbance read-out | inhibition, % at 20 µM | actives 0.78% (n = 360,000); in the data active means inhibition above about 26%
MsrA inhibitor = inhibits bovine methionine sulfoxide reductase A; AID 651718; purified bovine MsrA, absorbance read-out; inhibition, % at 15.5 µM; actives 0.75% (n = 360,000); in the data active means inhibition above about 4.5%
MsrA act = activates bovine MsrA enzyme; purified bovine MsrA, absorbance read-out; activation, % at 10.6 µM; AID 602163; actives 0.3% (n = 360,000); in the data active means activation above about 7.5%
Large screens that a line does not name were inactive. An excerpt weighted towards active compounds, which were near 3.2% of everything screened.

Cc1cc(N)ccc1N1CCCC1	NadD inh 70 (no result: rCAG binder, MsrA inhibitor)
Cn1cc(C(=O)N/N=C/C(Br)=C\c2ccccc2)ccc1=O	MsrA inhibitor 5.4
COc1ccc(NC(=O)C2Cc3c(-c4ccc5c(c4)OCO5)ccnc3O2)cc1OC (stereo not drawn)	none (no result: Pemphigus Ab inh, DAGLB inhibitor)
CC(/C=C1\SC(=S)N(CCC(=O)Nc2ccccc2O)C1=O)=C\c1ccccc1	NadD inh 34
CC(=O)Nc1cccc(NC(=O)CSc2ccc(C(F)(F)F)cc2[N+](=O)[O-])c1	Pemphigus Ab inh 84
CCC(C)(C)NC(=O)C(c1ccncc1)N(C(=O)Cn1nnc2ccccc21)c1cc2c(cc1C(C)=O)OCO2 (stereo not drawn)	Pemphigus Ab inh 84
C[C@@H]1CCCCO[C@H](CN(C)C(=O)CCC(F)(F)F)[C@H](C)CN([C@@H](C)CO)C(=O)c2cc(NS(=O)(=O)c3ccc(Cl)cc3)ccc2O1	none (no result: Pemphigus Ab inh, DAGLB inhibitor, NadD inh, MsrA act)
COc1cccc(NC(=O)C2(C)CCN2C(=O)CC2CC2)c1 (stereo not drawn)	none (no result: Pemphigus Ab inh, DAGLB inhibitor)
Cc1ccc(/C=N/NC(=O)c2ccc(OC3CCCC3)cc2)o1	MsrA inhibitor 4.6
O=C(C1CCN(S(=O)(=O)c2ccc3[nH]c(=O)oc3c2)CC1)N1CCCC1	none (no result: Pemphigus Ab inh, DAGLB inhibitor, NadD inh, MsrA inhibitor, MsrA act)
COc1ccc(S(=O)(=O)N2CCCC(C(=O)N3CCN(Cc4ccccc4)CC3)C2)cc1Cl (stereo not drawn)	none
CN(Cc1ccccc1)C(=O)OCc1cn(Cc2ccc(F)c(F)c2)nn1	none (no result: Pemphigus Ab inh, DAGLB inhibitor, NadD inh, MsrA inhibitor, MsrA act)
COc1ccc(Nc2ncnc3c2cnn3-c2cccc(C)c2)cc1OC	Pemphigus Ab inh 34
CCCc1ccc2c(C(F)(F)F)cc(C(F)(F)F)cc2n1	none (no result: Pemphigus Ab inh, DAGLB inhibitor)
O=S(=O)(c1ccccc1Br)N(Cc1cn(Cc2ccccc2)nn1)C1CC1	none (no result: Pemphigus Ab inh, DAGLB inhibitor, NadD inh, MsrA inhibitor, MsrA act)
COC(=O)C(C)Sc1ncnc2c1nnn2-c1ccc(F)cc1 (stereo not drawn)	none
COc1ccc(S[C@]2(C(=O)NCCCN(C)C)CC(=O)N[C@@H]2c2ccc(OC)cc2)cc1	none (no result: Pemphigus Ab inh, DAGLB inhibitor, NadD inh, MsrA inhibitor, MsrA act)
CC1OC(c2ccccc2)OC2COC(c3ccccc3)OC12 (stereo not drawn)	Pemphigus Ab inh -6.5
CCN(CC)C(=O)CC[C@H]1CC[C@]2(CCCN(Cc3nccs3)C2)O1	none (no result: Pemphigus Ab inh, DAGLB inhibitor, NadD inh, MsrA inhibitor, MsrA act)
Cc1ccc(CCNC(=O)C2CCN(S(=O)(=O)c3ccc4c(c3)CCC(=O)N4)CC2)cc1	Pemphigus Ab inh 77
CSCCC(NC(=O)C1CCC(C)CC1)C(=O)OCC(=O)c1ccc(Cl)cc1 (stereo not drawn)	Pemphigus Ab inh 3.8
CC(=O)c1cccc(NC(=O)C2CCCN2S(=O)(=O)c2ccccc2C(F)(F)F)c1 (stereo not drawn)	Pemphigus Ab inh 69
C=CC[C@@H]1NN2C(=O)[C@@H](CCCC)[C@@H]3c4cc5ccccc5cc4C=NN3[C@@H]2c2cc3ccccc3cc21	none (no result: Pemphigus Ab inh, DAGLB inhibitor, NadD inh, MsrA inhibitor, MsrA act)
O=[N+]([O-])c1nccn1CCCCCCCCCCCN1CCOCC1	none (no result: Pemphigus Ab inh, DAGLB inhibitor)
Cc1cc(-c2n[nH]c(=S)n2/N=C/c2c[nH]c3ccccc23)n[nH]1	none
CCc1ccc(C(=O)Nc2ccc(S(=O)(=O)Nc3nc(C)cc(C)n3)cc2)o1	Pemphigus Ab inh 35
COc1ccc(CCNC(=O)COc2ccc(-c3ccc(C)cc3)cc2)cc1OC	Pemphigus Ab inh 83
CN(C)[C@H]1CCN(c2cccc3c2S(=O)(=O)N(C2CC2)CCCO3)C1	none (no result: Pemphigus Ab inh, DAGLB inhibitor, NadD inh, MsrA inhibitor, MsrA act)
Cc1ccc(S(=O)(=O)NC(=O)C2(C)CCN2C(=O)Cc2cccs2)nc1 (stereo not drawn)	none (no result: Pemphigus Ab inh, DAGLB inhibitor)
O=[N+]([O-])c1ccc(Cl)c(/C=N/NC(=S)Nc2ccccc2)c1	Pemphigus Ab inh 84
CCCCCC(=O)Nc1cc(S(=O)(=O)O)cc2cc(S(=O)(=O)O)cc(O)c12	rCAG binder 43 (no result: Pemphigus Ab inh)
O=C(Nc1ccc(C(=O)O)cc1)/C(=C\C=C\c1ccccc1)NC(=O)c1ccccc1Cl	rCAG binder 37, MsrA inhibitor 5.8
Clc1cccc(-c2cc3nc4c(c(N5CCOCC5)n3n2)CCCC4)c1	MsrA inhibitor 4.8
CCOc1cc(/C=N/NC(=O)c2cccnc2)ccc1OCC(=O)N(C)C	Pemphigus Ab inh 78
CCOC(=O)N1CCC(NC(=O)c2cc3c(-c4ccc(Cl)cc4)nn(C)c3s2)CC1	Pemphigus Ab inh 91
O=c1c2ccccc2on1-c1ccccc1	none
Cc1ccc(S(=O)(=O)/N=C2\C=C(Nc3ccc(O)cc3)C(=O)c3ccccc32)cc1	DAGLB inhibitor 46 (no result: rCAG binder, MsrA inhibitor)
OC(c1ccc(Cl)cc1)c1ncc(-c2cccc(C(F)(F)F)c2)[nH]1 (stereo not drawn)	none (no result: Pemphigus Ab inh, DAGLB inhibitor)
CCOC(=O)/C(C#N)=C1/C=C(C)c2ccccc2N1	none
O=C(Cc1csc(Nc2nc(=S)[nH]c3ccccc23)n1)NCc1ccccc1Cl	none
Cc1ccc2nc(N3C(=O)C(O)=C(C(=O)c4ccc(C)o4)C3c3ccc(O)cc3)sc2c1 (stereo not drawn)	rCAG binder 69
COc1ccccc1C=NNC(=O)CSc1nc2ccccc2n1Cc1ccc(Cl)cc1	none (no result: Pemphigus Ab inh, DAGLB inhibitor, NadD inh, MsrA inhibitor, MsrA act)
CC1CCN(c2ccc(/C=C(\C#N)c3nn(-c4ccccc4)c(N)c3C#N)cc2[N+](=O)[O-])CC1	none
CCN1CCN(c2cc(N3CCN(C(=O)c4ccco4)CC3)c3c4c(onc24)-c2ccccc2C3=O)CC1	NadD inh 45 (no result: rCAG binder, MsrA inhibitor)
Cc1cc(-c2csc(NC(=O)c3ccc(S(=O)(=O)N(C)C)cc3)n2)c(C)n1-c1ccccc1	NadD inh 40
O=C(NCc1ccccc1F)C1CCC(CNS(=O)(=O)c2cccc3cccnc23)CC1 (stereo not drawn)	none (no result: Pemphigus Ab inh, DAGLB inhibitor, NadD inh, MsrA inhibitor, MsrA act)
Cc1nnc(NC(=O)c2ccc(-c3ccc(Cl)cc3)o2)s1	Pemphigus Ab inh 22
O=C(C=Cc1ccccc1)c1c[nH]c2ccccc2c1=O	none
Cc1cccc(N(CC(=O)N2CCN(C)CC2)S(=O)(=O)c2ccccc2)c1	none
CCOc1ccc(Nc2ncnc3c2cnn3-c2ccccc2)cc1	Pemphigus Ab inh 48
C/C(=N\NC(=O)c1ccc2c(c1)OCO2)c1cccnc1	none (no result: Pemphigus Ab inh)
O=C(O)c1cc(-c2ccc3c(c2)OCO3)nc2ccc(Br)cc12	Pemphigus Ab inh 33
CSc1nc(Cc2ccccc2)cc(=O)[nH]1	Pemphigus Ab inh 61
C#CCN1CC(COCCCC)Oc2cccc(Oc3ccc(C(C)(C)C)c(C)c3)c2S1(=O)=O (stereo not drawn)	none (no result: Pemphigus Ab inh, DAGLB inhibitor, NadD inh, MsrA act)
C#CCOCCOCCOCCNc1nc(N2CCN(C(=O)CCCCCCCCCCNC(=O)[C@H](CO)n3cc(CCCSC)nn3)CC2)nc(N2CCN(C(=O)CCCCCCCCCCNC(=O)[C@H](CCCN=C(N)N)n3cc(C[C@@H](C)CC)nn3)CC2)n1	NadD inh 62 (no result: rCAG binder, MsrA inhibitor)
COc1ccc(NC(=O)CCCN2C(=O)C(c3ccccc3)Oc3cccnc32)cc1OC (stereo not drawn)	none
O=C(CN1C(=O)/C(=C\c2ccco2)SC1=S)Nc1ccc(O)cc1C(=O)O	rCAG binder 88
C[C@@H](NS(=O)(=O)c1cc(Cl)ccc1F)[C@H](O)c1ccccc1	none
O=C(/C=C/c1ccccc1)c1c[nH]c2ccccc12	Pemphigus Ab inh 64
COc1cc(/C=N/Nc2cccc(C)c2)cc(Br)c1O	NadD inh 26
Cc1ccc(OCCNC(=O)c2ccccc2N)cc1	Pemphigus Ab inh 46
O[C@H]1C[C@H](c2ccccc2)N(Cc2cccs2)C[C@@H]1n1cc(-c2ccc(F)cc2)nn1	none
